Hits are enriched below; roughly 1.1% of the tested compounds scored in any of these assays.
MOR-DOR inv ag: mu-delta opioid heterodimer inverse agonism; P35372+P41143; cell-based MOR-DOR heterodimer luminescence; inhibition, % at 9.3 µM; actives 0.21% (n = 340,000); AID 504357; in the data active = inhibition above about 22%, passing the limit was not always enough;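 note: 0% = cells with DMSO and 100% = wells without cells with DMSO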
HTR5A ag ctr: activates human HTR5A in OPRM1-OPRD1 agonist counter-screen. P47898. HTR5A agonist assay, luminescence, cell-based. activation, % at 9.3 µM. actives 0.61% (n = 340,000). AID 504692; in the data active = activation mostly above about 9.5%, no sharp cut-off; inactive = mostly below about 7.6%;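 note: 0% = cells with vehicle only and 100% = reference agonist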
Target sequence (P47898 whole entry, looked up): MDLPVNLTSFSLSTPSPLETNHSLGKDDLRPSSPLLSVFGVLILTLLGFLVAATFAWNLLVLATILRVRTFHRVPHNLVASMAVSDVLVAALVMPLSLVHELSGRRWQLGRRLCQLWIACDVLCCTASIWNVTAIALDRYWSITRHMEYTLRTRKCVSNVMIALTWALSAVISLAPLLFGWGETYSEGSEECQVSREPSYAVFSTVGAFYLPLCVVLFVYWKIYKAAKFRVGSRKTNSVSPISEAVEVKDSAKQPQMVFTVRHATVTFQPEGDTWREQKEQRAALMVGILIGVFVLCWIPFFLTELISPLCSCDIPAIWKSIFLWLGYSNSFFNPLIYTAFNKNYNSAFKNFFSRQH
HTR5A inv ag: counter-screen for OPRM1-OPRD1 inverse agonists: human HTR5A inverse agonism. actives 0.083% (n = 340,000). HTR5A cell line, luminescence. AID 504634. P47898. inhibition, % at 9.3 µM; in the data active = inhibition mostly above about 23%, no sharp cut-off; inactive = mostly below about 18%;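 note: 0% = cells with DMSO and 100% = no-cell wells with DMSO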
MOR-DOR ag-1: agonists of human mu-delta opioid receptor heterodimerization. P35372+P41143. cells, OPRM1-OPRD1 heterodimerization, luminescence. activation, % at 9.3 µM. actives 0.3% (n = 340,000). AID 504326;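 note: 0% = vehicle-treated cells and 100% = reference agonist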
MOR-DOR ag-2: opioid heterodimer agonism, HTR5A counter-screen. actives 13% (n = 800). U2OS counter-screen cells, complementation luminescence, 3 h. activation, % at 9.3 µM. shares compounds with HTR5A ag ctr
HTR5A ag confirm: HTR5A (human) agonism, confirmation; shares compounds with HTR5A ag ctr; HTR5A agonist cell assay, luminescence; actives 17% (n = 800); activation, % at 9.3 µM; in the data active = activation above about 17%;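 note: 0% = cells with vehicle only and 100% = full reference agonist response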
* marks the source's active call; other numbers are inactive results; x = no result given. Cut-off read from the data, not from the text of the source, unless noted: active = activation above about 18%; inactive = the rest.

SMILES	MOR-DOR inv ag	HTR5A ag ctr	HTR5A inv ag	MOR-DOR ag-1	MOR-DOR ag-2	HTR5A ag confirm
COc1ccc(C(=O)NC2CCCCCC2)cc1S(=O)(=O)Nc1ccc(Br)cc1	-3.8	14.6*	-39.0	0.8	1.4	5.4
O=C(NN1C(=O)c2ccccc2C1=O)C1CC2CCC1C2 (stereo not given)	-4.4	14.4*	-18.7	0.9	-0.3	-0.9
C/C(=N/N1CCN(Cc2ccccc2)CC1)c1ccc(Br)cc1	3.1	3.6	-10.0	-0.6	x	x
CNC(=O)/C(C#N)=C/c1c(N2CCCCCC2)nc2ccccn2c1=O	15.2	1.0	-3.5	-3.4	x	x
O=C(O)c1ccc2nc(-c3ccco3)c(-c3ccco3)nc2c1	-18.8	-0.4	5.6	4.0	x	x
CN(C)C(=O)c1ccc(NC(=O)COc2cccc3c2OC(C)(C)C3)cc1	19.1	28.3*	-92.1	-3.9	0.5	37.6*
CC1(C)Cc2cccc(OCC(=O)Nc3ccc(S(N)(=O)=O)cc3)c2O1	14.0	34.2*	-99.4	-2.9	3.1	6.0
O=C1C(Cl)=C(N2CCOCC2)C(=O)N1c1cccc(C(F)(F)F)c1	-2.2	14.5*	-9.7	0.4	1.9	5.9
O=C1CC(c2cccc(Cl)c2)Cc2nc(N3CCN(c4ccccc4)CC3)ncc21 (stereo not given)	6.9	16.8*	-42.0	-1.6	1.7	2.4
Cc1ccc2nc3c(c(Nc4ccc5c(c4)OCCO5)c2c1)CCC3	9.5	41.4*	-190.1	-1.8	1.6	59.5*
CCN(C(=O)c1cccs1)c1nc(-c2ccc(OC)cc2)cs1	8.6	-3.7	10.3	-1.6	x	x
COc1ccc(C)c2sc(N(CCN(C)C)C(=O)/C=C/c3cccs3)nc12	-36.5	16.2*	-65.6	6.9	9.6	18.1*
CN(C)Cc1c(O)ccc2occ(C(=O)c3ccccc3)c12	2.9	18.6*	14.1	-0.5	1.0	47.3*
Cn1c(NC(=O)Cc2cccs2)cc(=O)n(C)c1=O	10.9	19.0*	-53.3	-2.1	0.6	-0.2
CC(Oc1cccc(F)c1)C(=O)Nc1ccc(N2CCOCC2)cc1 (stereo not given)	1.4	17.2*	-47.6	-0.3	1.5	0.4
COc1ccc(N(Cc2ccccc2)S(=O)(=O)c2cccc(C(=O)Nc3ccccn3)c2)cc1	14.7	18.8*	-47.9	-3.7	3.9	0.9
C=CCOc1ccccc1/C=N/NC(=O)Cc1ccc(C)cc1	-13.6	0.7	10.5	2.6	x	x
O=C(NCCCNC(=O)c1ccccn1)c1ccc(Cl)cc1	-2.4	18.2*	-51.7	0.4	0.4	4.4
CN(C)C(CNC(=O)C1CCN(S(=O)(=O)c2ccccc2)CC1)c1ccccc1 (stereo not given)	-1.3	6.4	-17.4	0.2	x	x
COc1ccc(Cl)cc1N(CC(=O)NCCSc1ccccn1)S(=O)(=O)c1ccccc1	-8.4	16.5*	-49.1	1.0	0.7	17.6*
CCC(NC(=S)NC1CCCCC1)c1ccc(C)cc1 (stereo not given)	-18.4	1.4	-5.1	3.2	x	x
COC(=O)c1ccc(NC(=O)COc2cccc3c2OC(C)(C)C3)cc1	-28.1	39.8*	-103.9	4.2	2.5	43.8*
O=C1Nc2ccccc2C1=Nc1ccc(S(=O)(=O)Nc2nccs2)cc1	-2.6	3.7	-12.9	0.6	x	x
COc1ccc(C(CCN(Cc2ccc(OC)c(OC)c2)C(C)=O)c2ccccc2)cc1 (stereo not given)	7.8	-3.7	9.9	-1.1	x	x
CCOC(=O)c1cc2sc(C)cc2n1CC(=O)NCc1ccc(F)cc1	-46.6	20.4*	-22.1	8.1	3.4	5.5
SMILES	MOR-DOR inv ag	HTR5A ag ctr	HTR5A inv ag	MOR-DOR ag-1	MOR-DOR ag-2	HTR5A ag confirm
CCOc1ccc(N2CC(C(=O)NC3CCCCCC3)CC2=O)cc1 (stereo not given)	-28.1	-1.5	-22.4	3.4	x	x
COc1ccc(OC)c(-c2csc(NC(=O)Cn3[nH]c(=O)c4ccccc4c3=O)n2)c1	-10.8	31.1*	-80.0	2.3	2.9	5.9
O=C1c2ccccc2C(=O)N1CCc1c[nH]c2ccc(O)cc12	9.1	23.9*	-100.5	-1.9	2.8	4.6
O=C(c1ccc(Cl)c(S(=O)(=O)N2CCCCCC2)c1)N1CCN(c2ccccn2)CC1	-11.9	24.9*	-89.6	2.2	1.3	31.2*
Nc1ccc(C(=O)C(=O)c2ccc(N)cc2)cc1	12.6	-0.6	2.2	-2.3	x	x
C=CCN=C(NC#N)SCC(=O)NC(C)(C)C	7.0	17.1*	-42.9	-1.7	20.0*	-3.2
Nc1c(C(=O)Nc2ccc(S(=O)(=O)N3CCCC3)cc2)sc2nc3ccc(OC(F)(F)F)cc3cc12	-87.8	15.1*	-68.8	16.5	23.7*	4.2
Cc1cccc(C(=O)NNC(=O)c2c(O)c3ccccc3n(C)c2=O)c1	-9.9	18.9*	-50.6	1.9	2.6	7.1
CCC(=O)NCCn1c(C)cc2ccccc21	-1.1	5.6	-17.0	0.2	x	x
O=C(NCCc1c[nH]c2ccccc12)c1cc([N+](=O)[O-])cc([N+](=O)[O-])c1	-12.9	65.0*	-252.3	2.2	6.0	69.0*
COc1ccccc1N(CC(=O)NCc1ccco1)S(C)(=O)=O	9.4	3.1	-8.4	-1.9	x	x
CN(CC(=O)Nc1ccc(Cl)c(C(F)(F)F)c1)C(=O)c1ccc2c(c1)NC(=O)CS2	1.6	15.8*	-24.5	-0.4	-1.2	-1.0
COc1ccc(OC)c(C=Nc2ccccc2-c2nc3ccccc3[nH]2)c1	-1.0	4.8	25.4	0.2	x	x
CC(C)[C@H](NC(=O)c1ccccc1)C(=O)Nc1ccc2c(c1)OCO2	3.7	3.1	-7.8	-0.9	x	x
O=S(=O)(Cc1ccccc1)N1CCN(Cc2ccc(F)cc2Cl)CC1	7.0	2.1	-2.2	-1.3	x	x
COc1ccc(CNC(=O)CN(C(=O)CCC(=O)Nc2nccs2)c2ccccc2C)cc1	-15.3	1.4	-4.2	1.9	x	x
COc1cc2c(cc1OC)C(c1cccc(OC)c1OC)CC(=O)N2 (stereo not given)	18.8	-0.3	0.9	-4.3	x	x
CC(C)(C)NC(=O)NC(=O)COC(=O)c1cccc(F)c1	-23.4	-1.6	4.3	3.3	x	x
CC1CC(C)(C)NC(=S)N1CCC(=O)N1CCc2ccccc2C1 (stereo not given)	-7.3	15.5*	-33.2	1.6	2.0	-2.1
Cc1oc(-c2ccc(Cl)cc2)nc1CN1CCC(C(=O)N2CCN(Cc3ccccc3)CC2)CC1	-26.1	15.5*	-42.9	5.1	2.0	2.8
CCn1ncc(NC(=S)NCCc2ccc(OC)c(OC)c2)c1C(N)=O	3.3	-4.4	23.4	-0.6	x	x
CCOc1ccc(CNC(=O)NS(=O)(=O)c2ccc(OC)cc2)cc1	-5.3	15.4*	-49.8	1.0	23.3*	4.4
COc1ccc(CSCC(=O)N/N=C/c2ccccc2OCc2ccccc2)cc1	-4.7	21.9*	-57.5	0.8	0.9	1.4
